IL1B secr inh = inhibitors of inflammasome signaling (IL-1 beta secretion); THP-1 LPS/ATP IL-1B secretion, AlphaLISA, 16 h; hits give low values; activity change, % at 57.5 µM; 360,000 compounds, 4.7% hits; AID 743279; in the data active = activity change below about -50%; inconclusive = mostly about -30% to -49%
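Secreted IL-1B measured by AlphaLISA bead assay after 16 h compound exposure of THP-1 cells; compounds (final up to 57.5 uM) added 1 h before LPS (250 ng/mL) and ATP (1.25 mM) stimulation; lower signal means less secretion.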
HT1080 IDH1KD tx = toxicity to HT-1080 IDH1 knockdown cells (counter line). 360,000 compounds, 2% hits. HT-1080 IDH1 knockdown viability, ATP luminescence, 48 h. AID 686971. Potency, µM (series often up to 46.1 µM), inactives show top-dose activity, negative = toxicity, actives largely listed as cytotoxic;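 note: potency is the fitted concentration of half-maximal effect; 0% = DMSO wells and -100% = cell-free medium wells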
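Viability of IDH1-knockdown HT-1080 fibrosarcoma cells was assessed by CellTiter-Glo after 48 h at 37 °C with titrated compound; concentration-effect curves were classified by fit quality and response size.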
HT1080NT lethal = kills 2HG-producing HT-1080-NT fibrosarcoma cells | HT-1080-NT fibrosarcoma viability, CellTiter-Glo ATP luminescence, 48 h | Potency, µM (series often up to 46.1 µM), inactives show at the top dose activity, negative = less viability, hits mostly cytotoxic | 360,000 compounds, 1.6% hits | AID 686970;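 note: NT is the 2HG producing partner of a matched IDH1 knockdown line; potency is the fitted concentration of half-maximal effect; 0% = DMSO-treated cells and -100% = media-only wells without cells; nearly all actives have a fitted effect of over 55% in size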
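HT-1080-NT fibrosarcoma cells (2HG-overproducing), 750 cells/well in RPMI with 5% FBS, dosed after 2 h and incubated 48 h at 37C. CellTiter-Glo luminescence normalized to DMSO and no-cell wells; concentration-response curves fitted and classed.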
DT40 TDP1 no CPT = qHTS for Inhibitors of human tyrosyl-DNA phosphodiesterase 1 (TDP1): qHTS in cells in absence of CPT; Potency, µM (top dose mostly 46.2 µM), for inactives: at the top dose activity change, negative = growth inhibition, hits mostly inhibitors; DT40 Tdp1-/- hTDP1 cells, no CPT, ATP luminescence, 48 h; 420,000 compounds, 15% hits; note: potency is the fitted concentration of half-maximal effect; nearly all actives have a fitted effect of over 55% in size
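Luminescent ATP content (CellTiter-Glo) served as the growth readout. Knockout chicken DT40 cells expressing human TDP1 were exposed to compounds without camptothecin for a minimum 48 hr at 37 °C.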
TDP1 cell CPT = growth inhibition of DT40 Tdp1-/-;hTDP1 cells with camptothecin (screen for TDP1 inhibitors); chicken DT40 Tdp1-/-;hTDP1 cells + 20 nM CPT, ATP luminescence, 48 h; Potency, µM (top dose mostly 46.2 µM), for inactives: at the highest dose activity change, negative = growth inhibition, usual class: inhibitors; 420,000 compounds, 12% hits; AID 686979; note: potency is the fitted concentration of half-maximal effect; nearly all actives have a fitted effect of over 55% in size
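Chicken DT40 Tdp1-/- cells stably complemented with human TDP1 were seeded at 400 cells/well in medium containing 20 nM camptothecin, exposed to pin-transferred compounds, and grown at 37 °C for at least 48 hr. Viability was read as ATP luminescence.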
Active calls of the source: *; ? = inconclusive; / = not tested or not shown. Most compounds without a hit are left out; they make up all but 19% or so of the library. Unless noted, calls come from the whole dose curve; as a rule, active = well fitted curve in the direction sought with a large enough effect; inconclusive = small, poorly fitted or top-dose-only effect, or another doubt; inactive = no such curve, though single readings can be large; an effect the other way counts as inactive or inconclusive. Unless noted, % is set by controls: 0 for no effect and ±100 for the full control effect.

SMILES	IL1B secr inh	HT1080 IDH1KD tx	HT1080NT lethal	DT40 TDP1 no CPT	TDP1 cell CPT
O=C(CP(=O)(c1ccccc1)c1ccccc1)Nc1cccc(CP(=O)(c2ccccc2)c2ccccc2)c1	?	?	?	23µM*	?
Cc1ccnc2nc(NC(=O)c3ccccc3Cl)nn12	/	/	/	2%	0%
CC1(C(=O)NCc2cccs2)Cc2c(-c3ccc(C(N)=O)cc3)ccnc2O1 (centres undefined)	43	15µM*	?	3.3µM*	2.6µM*
COC(=O)c1c(C)oc2ccc(N(C(=O)Oc3ccccc3)S(=O)(=O)c3ccc(Cl)c([N+](=O)[O-])c3)cc12	-105*	16%	19%	21µM*	?
FC(F)(F)c1nnc(-c2ccccc2)nc1Sc1ccccc1	-121*	?	?	10µM*	15µM*
Cc1cccc(-c2nc3scc(CCNS(=O)(=O)c4ccc5c(c4)OCCO5)n3n2)c1	/	/	/	?	23µM*
CN(C)C(=O)CCc1ccc2c3c([nH]c2c1)[C@]1(CCc2ccccc2)[C@@H](C(=O)N2CCCCC2)C[C@H](CC(=O)NCc2ccco2)C(=O)N1CC3	-22	-8%	1%	?	-13%
CCCOc1ccc(C(=O)NNC(=S)NC(=O)c2ccccc2[N+](=O)[O-])cc1	52	?	-26%	10µM*	10µM*
CCCc1nc2ccc([N+](=O)[O-])cc2[nH]1	31	7%	0%	-21%	-6%
Clc1cccc(CNc2ccn3nc(-c4cccs4)cc3n2)c1	-1	?	-27%	?	-24%
COc1cc2c(cc1OC)CN(c1nc(CN3CCOCC3)nc3sc4c(c13)CCC(C)C4)CC2 (centres undefined)	-68*	?	?	15µM*	12µM*
COc1ccc(N2C(=O)NC(NC(=O)C(C)(C)C)(C(F)(F)F)C2=O)cc1 (centres undefined)	18	-1%	-1%	1%	2%
CCOc1ccc(-n2c(-c3ccc(Br)cc3)c[n+]3c2CCCCC3)cc1	-79*	?	8.2µM*	0.37µM*	4.6µM*
Cc1ccc(S(=O)(=O)N2CCOCC2)cc1NC(=O)CSc1nnnn1C1CC1	0	2%	2%	0%	-19%
CCN(C(=O)Cn1c(C(=O)OC)cc2oc3ccccc3c21)c1cccc(C)c1	/	/	/	18µM*	12µM*
CCSc1nc2c([nH]c3ccccc32)c(=O)n1C	41	23%	13%	-22%	-4%
CCOC(=O)C1=C(Cn2cnc3ccccc32)NC(=O)NC1c1cc(C)ccc1C (centres undefined)	-2	?	?	23µM*	26µM*
CCn1cc(S(=O)(=O)c2cccc(Cl)c2)c(=O)c2cc(F)c(N3CCC(C)CC3)cc21	/	/	/	-12%	-4%
Cc1ccc(C)c(NC(=O)CSc2ncnc3nc[nH]c23)c1	33	7%	2%	-9%	-15%
CN1CCc2c(sc3c2c(=O)n(-c2cccc(Cl)c2)c2nncn32)C1	7	0%	-13%	-29%	?
Cc1ccc(NC(=O)NCC2CCN(Cc3cccc(Cl)c3)CC2)c(Cl)c1	-51*	-7%	-3%	-30%	?
CC(C)CN1Cc2ccccc2Oc2cc(Br)ccc2S1(=O)=O	37	-1%	-1%	?	?
O=C(Nc1ccc(S(=O)(=O)N2CCCC2)cc1)c1cc(=O)c2ccccc2o1	0	17%	29%	-10%	?
O=C(c1cc(Cl)nc2ccccc12)N1CCN(Cc2ccc3c(c2)OCO3)CC1	-4	0%	7%	?	?
CCCN1C2CCCC1CC(NC(=O)c1cc(OC)cc(OC)c1)C2 (centres undefined)	-4	5%	8%	3%	3%
SMILES	IL1B secr inh	HT1080 IDH1KD tx	HT1080NT lethal	DT40 TDP1 no CPT	TDP1 cell CPT
Cc1ccc2cc(NC(=O)c3ccc(C(C)(C)C)cc3)ccc2n1	-101*	?	?	?	?
CC(=O)Nc1ccc(NC(=O)C2(C)Cc3c(-c4cccc(NC(C)=O)c4)ccnc3O2)cc1 (centres undefined)	-3	3%	26%	12%	13%
O=S(=O)(O)c1cccnc1SCc1ccccc1	-1	-1%	4%	-4%	-14%
O=C(O)c1cccc(N2C(=O)c3cccc4c(Cl)ccc(c34)C2=O)c1	-52*	-12%	-8%	-14%	?
CCOc1ccc(NC(=O)CSc2ncc3c(n2)-c2ccccc2N(C)S3(=O)=O)cc1	/	/	/	6%	0%
COc1ccc(S(=O)(=O)N2CCOCC2)cc1C(=O)N(C)CCOc1ccc(Cl)cc1	3	0%	-11%	16µM*	?
CC1N(C(=O)N2CCOCC2)CCN1S(=O)(=O)c1cccc(C(F)(F)F)c1 (centres undefined)	-4	-2%	2%	-2%	7%
Cc1ccccc1-c1cccc(CN2CCN(C)C(CCO)C2)c1 (centres undefined)	-54*	0%	3%	4%	-23%
CNCCNS(=O)(=O)c1cccc2cnccc12	/	/	/	?	18µM*
COc1ccc(C)cc1S(=O)(=O)Nc1ccc2c(c1)OCCO2	6	-6%	-9%	-28%	-1%
CCOC(=O)Cn1c(=O)cc(C)c2ccccc21	-10	6%	7%	12µM*	8.2µM*
COc1ccc(NS(=O)(=O)c2cc(NC(=O)CCSc3ccccc3)ccc2OC)cc1	-5	-13%	-10%	?	?
O=C(C1CCC(Cn2c(=O)c3sccc3n(Cc3ccc(F)cc3)c2=O)CC1)N1CCOCC1 (centres undefined)	/	/	/	18µM*	23µM*
O=[N+]([O-])c1ccc(C=NN2CCOCC2)s1	5	2%	-4%	?	21µM*
Cc1cccc(/C=N/NC(=O)c2cccc(Cl)c2)n1	-21	-18%	-3%	16µM*	?
COc1cc(C=C(C(C)=O)C(C)=O)ccc1O	-67*	-2%	0%	?	-23%
CC(Oc1ccccc1)C(=O)Nc1nnc(S(=O)(=O)Nc2ccccc2)s1 (centres undefined)	-7	-7%	-2%	-10%	-23%
CCN(c1ncnc2c1cnn2-c1cc(Cl)ccc1C)C1CCCCC1	/	/	/	15µM*	15µM*
CCN(CC(O)CON=C1c2ccccc2-c2ccccc21)S(=O)(=O)c1ccc(Cl)cc1 (centres undefined)	-62*	-18%	-13%	15µM*	21µM*
O=C(NCC1CCCCC1)c1cc(-c2cc(F)ccc2OCC2CCCO2)n[nH]1 (centres undefined)	-56*	?	?	?	18µM*

High-throughput results (PubChem)
